# From PubChem
# Akt phos inh: HTS Assay for Inhibitors of Akt Phophorylation: Primary Screen | Neuro2A IGF-stimulated pAkt S473 HTRF, 20 min; hits give low values | activity change, % for hits at 50 µM | 360,000 tested, 0.32% active | AID 651550, 2012; in the data active = activity change below about -80%; inconclusive = mostly about -51% to -80%
#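 Neuro2A cells (4,500/well, DMEM with 0.5% FBS) were treated with compound at a single 50 µM final concentration, stimulated with 6 nM IGF for 20 min at 37 °C, and lysed. Phospho-Akt Ser473 was read by HTRF as 665/615 ratio ×10^4.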
# CtBP-E1A inh: qHTS Assay for Inhibitors of the CtBP/E1A Interaction. AlphaScreen GST-E1A/His-CtBP binding, 1536-well; hits give low values. AID 651724, 2012. 340,000 tested, 0.49% active. activity change, % (concentration not given with the values). CtBP / adenovirus E1A interaction (AlphaScreen)
#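 Protein mix (5X: 125 nM each GST-E1A, His-CtBP) was incubated with pinned compound 2 h at 37 deg C in dark, in 50 mM Tris pH 8.0 buffer with 300 mM NaCl. Glutathione donor and nickel acceptor beads followed; AlphaScreen signal read after 1 h.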
# CCT modulator: High-Throughput Screening for Modulators of Cytosolic Chaperonin Activity; purified chaperonin ATPase assay, HTRF ADP detection, 30 min; activity change, % (concentration not given with the values), hits read low; 360,000 tested, 0.3% active; AID 651819, 2012; in the data active = activity change below about -30%
#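 TRiC (40 or 20 nM final, by batch activity) in 30 mM Tris pH 7.4, 100 mM KCl, 5 mM MgCl2, 1 mM DTT was treated with compound at 76 uM single dose, then 10 uM ATP, 30 min at 37 °C. ADP was read by HTRF Transcreener.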
# Six1-Eya2 blk: qHTS Assay for Inhibitors of the Six1/Eya2 Interaction. AlphaScreen GST-Six1/His-Eya2 binding, biochemical; hits give low values. activity change, % (test concentration not listed). 360,000 tested, 0.56% active. AID 651725, 2012
# Target sequence (O00167 whole entry, looked up): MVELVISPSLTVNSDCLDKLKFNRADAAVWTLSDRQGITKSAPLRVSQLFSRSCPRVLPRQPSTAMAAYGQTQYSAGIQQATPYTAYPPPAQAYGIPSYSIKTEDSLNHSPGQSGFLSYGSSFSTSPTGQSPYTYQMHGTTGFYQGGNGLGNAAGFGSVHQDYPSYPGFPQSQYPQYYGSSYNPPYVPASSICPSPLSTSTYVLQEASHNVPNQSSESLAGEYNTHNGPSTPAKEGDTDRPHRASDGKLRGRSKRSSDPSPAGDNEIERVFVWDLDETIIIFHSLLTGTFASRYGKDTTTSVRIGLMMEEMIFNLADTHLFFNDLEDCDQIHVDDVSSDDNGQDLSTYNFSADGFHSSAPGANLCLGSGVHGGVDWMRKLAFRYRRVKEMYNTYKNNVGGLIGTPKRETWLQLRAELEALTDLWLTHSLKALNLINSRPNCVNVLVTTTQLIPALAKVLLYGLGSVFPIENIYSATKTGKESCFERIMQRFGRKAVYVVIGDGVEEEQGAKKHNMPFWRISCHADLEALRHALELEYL
# Target sequence (Q15475 whole entry, looked up): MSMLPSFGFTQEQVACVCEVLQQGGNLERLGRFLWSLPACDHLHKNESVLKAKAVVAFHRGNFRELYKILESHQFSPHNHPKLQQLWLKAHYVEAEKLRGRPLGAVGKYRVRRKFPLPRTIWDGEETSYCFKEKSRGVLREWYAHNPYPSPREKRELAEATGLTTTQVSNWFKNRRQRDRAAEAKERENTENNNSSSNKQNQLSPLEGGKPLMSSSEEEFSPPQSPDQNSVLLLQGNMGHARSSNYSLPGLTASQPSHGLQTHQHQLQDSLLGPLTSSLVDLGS
#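 AlphaScreen with GST-Six1 and His-Eya2 (5X mix: 250 nM and 500 nM), glutathione donor and nickel acceptor beads; buffer 50 mM Tris pH 8.0, 300 mM NaCl, 1 mM TCEP; 1 h at 37 C in the dark.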
# * = called active by the depositor; i = inactive; ? = inconclusive; / = no result shown. An excerpt weighted towards active compounds, which were near 1.3% of everything screened. Cut-off read from the data, not from the text of the source, unless noted: active = activity change below about -65%; inconclusive = mostly about -30% to -63%; inactive = weaker than that. % is set by controls: 0 for no effect and ±100 for the full control effect.
SMILES,Akt phos inh,CtBP-E1A inh,CCT modulator,Six1-Eya2 blk
Cc1ccc(S(=O)(=O)/N=C2\C=C(Nc3ccc(O)cc3)C(=O)c3ccccc32)cc1,i,-69*,3,-78*
O=C(Cc1n[nH]c(=O)c2ccccc12)Nc1ccc(-c2nnc3n2CCCCC3)cc1,-110%*,-4,-3,6
COc1ccc(/C=N/Nc2nnc(-c3ncc[nH]3)c3ccccc23)cc1,i,-8,-4,-10
O=C(O)c1cccc(-n2cccc2/C=N/O)c1,-109%*,4,-1,-30
Cc1nc(SCC(=O)Nc2cccc(Cl)c2)n[nH]1,i,0,1,-3
CC(C)[C@H](NC(=O)c1ccccc1)C(=O)OCC(=O)Nc1sccc1C(N)=O,i,-9,0,-10
CC(=O)Oc1ccc2c(=O)c(/C=N/c3cc(=O)[nH]c(=S)[nH]3)coc2c1,i,-4,-3,-75*
COc1cccc(NC(=O)CSc2ncnc3c2cnn3Cc2ccccc2)c1,i,2,-2,2
CCOc1cccc(OCCCCN2CCOCC2)c1,-108%*,-2,-1,-21
CCN(CC)CCCN1C(=O)C(O)=C(C(=O)c2cc3cccc(OC)c3o2)C1c1ccncc1 (stereo not given),-90%*,3,2,5
Cc1cccc(NC(=O)CNCC(=O)Nc2cccc(C)c2C)c1C,i,2,-49*,0
CCO[C@@H]1OC(C(=O)NCc2nc3ccccc3[nH]2)=C[C@H](c2coc3ccccc3c2=O)[C@H]1CCCO,i,2,-1,6
NC(=S)NN=C1CSSC1,i,-89*,0,-94*
Cc1ccc(-c2nc3ccccc3s2)cc1S(=O)(=O)N1CCOCC1,-90%*,-10,1,-13
CC(=O)N1CCC(N(CCN2CCOCC2)C(=S)Nc2cccc(C)c2)CC1,i,7,-3,5
COc1cccc(CNc2ccc(N3CCC(C)CC3)cc2)c1OC,i,-70*,2,-72*
Cc1cccc(OCC(=O)NCC(=O)N/N=C/c2ccccc2)c1,i,3,1,-2
CCCCn1nnnc1C1(C)CCC(=O)N1Cc1cc(OC)ccc1OC (stereo not given),i,8,2,2
S=C(NCc1ccccn1)Nc1ccc(Cl)c(Cl)c1,i,0,1,-5
CCOc1ccc(CCNC(=O)c2sc3nc4n(c(=O)c3c2C)CCC4)cc1,i,-7,1,-4
C=CCn1c(SCC(=O)Nc2ccc3c(c2)OCO3)nnc1-c1ccccc1,i,-2,-1,6
CN(C(=O)CNC(=O)c1ccc(Br)o1)C1CCCCC1,i,-1,-3,8
O=C(Nc1c(F)cc(F)cc1Br)c1ccco1,i,-7,-101*,1
NC(CCc1ccccc1)c1csc(Nc2ccc(C(=O)NCCO)cc2)n1 (stereo not given),i,-5,1,-12
COc1ccc(C2=NS(=O)(=O)N(C)C(C(=O)N3CCOCC3)=C2)cc1,i,1,-1,5
SMILES,Akt phos inh,CtBP-E1A inh,CCT modulator,Six1-Eya2 blk
CCOC(=O)CSc1nc2ccsc2c(=O)n1C1CCN(C(=O)OCC)CC1,i,-7,-2,-12
COCCNc1nc(=S)[nH]c2cc(OC)c(OC)cc12,i,-87*,0,-80*
COc1cc(/C=C(\C#N)c2[nH]nc(N)c2C#N)cc(OC)c1O,i,-67*,0,?
O=C(N/N=C/c1ccccc1Br)c1cccc(S(=O)(=O)N2CCOCC2)c1,i,-10,-2,-11
CCc1nc2c(OCC=C(C)C)cccn2c1N(C)C(=O)c1ccc(OC)cc1,i,2,1,1
COc1cccc(/C=N/Nc2nn3cnnc3c3ccccc23)c1O,i,-91*,-1,-87*
Cc1cc(Cl)ccc1OCC(=O)NCCOc1nc(N2CCCCC2)nc(N2CCOCC2)n1,i,-3,-13,-1
CCOc1ccc(NC(=O)c2c(NC(=O)CNCCN3CCOCC3)sc3c2CCC3)cc1,i,-82*,0,?
